According to PubChem BioAssay (NCI):
The panel holds about 83,000 compounds, 20% with a hit somewhere; the sample as a whole holds those more often.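 The endpoint reported here, percent growth, reads 100 for growth as untreated, 0 for no net growth and -100 for all cells dead.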 Values without a mark were called inactive. The source made the active and inactive calls.

The molecules below were run on PC-3 prostate (assay: NCI-60 one-dose screen, 48 h (100 = growth as untreated, 0 = no growth, -100 = all killed)). Conditions: 10 µM unless noted.
Protocol: Growth inhibition of the PC-3 human tumor cell line is measured as a screen for anti-cancer activity. Cells are grown in 96 well plates and exposed to the test compound for 48 hours. Compounds are tested at a single concentration, which is 10^-5 M for most compounds. The reported endpoint is percent growth (GI% or GIPRCNT), where numbers from 0 - 100% represent growth inhibition, and numbers from -100% - 0 represent cell death. For example, a value of 40 represents 60% growth inhibition. A value of 0 means no net growth occurred over the course of the experiment. A value of -40 indicates 40% of cells at the beginning of the experiment died by the end of the experiment. A value of -100 means all cells are dead at the end of the experiment.
NCI-60 Human Tumor Cell Lines Screen was performed using the standard one-dose NCI protocol, which is described in more detail at https://dtp.cancer.gov/discovery_development/nci-60/default.htm.
Compounds with GIPRCNT values below 10 were considered active. Activity score was based on GIPRCNT using the following formula: […]
Score is 0 for GIPRCNT values of 100 or above, 50 for GIPRCNT values of 0, and 100 for GIPRCNT values of -100.

Row | Compound | growth
1 | Cn1[nH]cc(/C=N/C(N)=O)c1=O | 108%
2 | Cc1cc2cn3c4cccnc4[nH]c(=O)c3c2cc1C | 67.7%
3 | Cc1nn(-c2ccc(Cl)cc2)c2nc3c(nc12)C(=O)C(=O)c1ccccc1-3 | 73.9%
4 | C/C(=C\CCc1ccsc1)CC/C=C(\C)CCCN1CCC(CO)CC1 | 41.2%
5 | C/C(=N/N=C(N)N)c1ccc(N)cc1 | 92.1%
6 | CC(C)C/C(=N\NC(=O)c1ccncc1)c1cc(Cl)ccc1O | 22.4%
7 | Nc1ccc2c(c1)/C(=N/O)c1cc([N+](=O)[O-])ccc1-2 | 45.3%
8 | O=C(Cc1ccccn1)C(F)(F)C(F)(F)C(F)(F)F | 91.3%
9 | c1ccc(-n2nnnc2-c2cccc3ccccc23)cc1 | 5.09% (active)
10 | Cc1cc2c(cc1C)Nc1sc(NC(=O)CN3CCN(C)CC3)nc1C(=O)N2 | 101%
11 | O=C(CCc1nnc2sc(-c3ccc(Cl)cc3Cl)nn12)c1nc2ccccc2[nH]1 | -38.5% (active)
12 | O=C(/C=C/c1cccnc1)NCCCCC1CCCN(C(=O)c2ccccc2)C1 (stereo not given) | 47.5%
13 | CCCCCCCCSc1ncnc2c1ncn2CO | 75.6%
14 | c1cncc(CNc2ccccc2-c2nnc(Nc3ccc4c(c3)OCO4)o2)c1 | 27.9%
15 | OC(Cc1cccnc1)c1ccccc1 (stereo not given) | 101%
16 | CN1CCN(CC(=O)Nc2nc3c(s2)Nc2cc(Cl)c(Cl)cc2NC3=O)CC1 | 97.7%
17 | COc1cc(C2NC(c3ccc(Cl)cc3)C(C)C(=NC(=O)c3cnccn3)C2C)cc(OC)c1OC (stereo not given) | 88.8%
18 | CCCCCCCC/C=C/CCCCCCCC1=NC(C)(C)CN1CC(C)O (stereo not given) | 42%
19 | CCCCCCOc1ccc(/C=N/NC(N)=S)cc1 | 49.4%
20 | Cc1nn(-c2ccccc2)c2nc3c(nc12)C(=O)CCC3 | 90%

Row | Compound | growth
21 | O=C(CN1CCCCC1)Sc1nnc2sc3ccccc3n12 | 93%
22 | COc1cc(/C=C/C(=O)N2CCN(C(=O)/C=C/c3ccccc3)CC2)cc(OC)c1OC | 93.6%
23 | Fc1ccc([C@@H]2CCNC[C@H]2COc2ccc3c(c2)OCO3)cc1 | 53.6%
24 | CCN(CC)CCNc1ccc(Cl)cc1Cl | 97.3%
25 | Cc1nc(N)[nH]c(=O)c1C | 117%
26 | O=C(Nc1ccccc1Cl)c1cnc2ccc(C3CCNCC3)cn12 | 72.1%
27 | CO[C@H]1/C=C/O[C@@]2(C)Oc3c(C)c(O)c4c(O)c(c(/C=N/N5CCN(C)CC5)c(O)c4c3C2=O)NC(=O)/C(C)=C\C=C\C(C)[C@H](O)[C@@H](C)[C@@H](O)[C@@H](C)[C@@H](OC(C)=O)[C@@H]1C (stereo not given in full) | 94%
28 | COc1cc(/C=C2\COc3ccc(O)c(O)c3C2=O)cc(OC)c1 | -3.29% (active)
29 | COC(=O)[C@]1(CCSC)N[C@H](c2cn(-c3ccccc3)nc2C)[C@@H]2C(=O)N(c3ccc(C)cc3)C(=O)[C@@H]21 | 98.1%
30 | COc1ccc(C(=O)/C=C/c2c(Cl)nc3c(c(C)nn3-c3ccccc3)c2-c2ccc(Br)cc2)cc1 | 107%
31 | CCOc1ccccc1C(=O)OCC(=O)Nc1cccc(S(=O)(=O)N(C)C)c1 | 107%
32 | CCOC(=O)c1c(NC(=O)C2CCCCC2C(=O)O)sc2c1CCCC2 (stereo not given) | 101%
33 | Cn1cc(-c2csc(-c3cn(C)c4ncccc34)n2)c2cc(F)cnc21 | 65%
34 | Cc1nn(-c2ccccc2)c2nc(Cl)c(/C=C/C(=O)c3ccccc3)c(-c3ccccc3)c12 | 101%
35 | CN1CCCC1c1cccnc1 (stereo not given) | 48.7%
36 | O=C1NCN(c2ccccc2)C12CCN(CCCC(c1ccc(F)cc1)c1ccc(F)cc1)CC2 | 96.3%
37 | COc1ccc(/C=C(\C#N)c2ccccc2)cc1 | 83.3%
38 | COc1ccc2c(c1)nc(N)c1c3cc(OC)c(OC)cc3cn21 | 53.1%
39 | COc1ccc(C2CC(c3ccc(OC)c(OC)c3)=NN2C(=O)c2cc(OC)c(OC)c(OC)c2)cc1 (stereo not given) | 30.5%
40 | O=C(NN(C(=O)c1ccccc1)c1cccs1)c1ccccc1 | 83.4%
